Drawing on PubChem BioAssay, this text covers z-score for 39 molecules.

“And” between values parts separate entries of the source, which are not always exact repeats. Identical values can stand only once.

This assay in a line: JC-1 mitochondrial signal, unstimulated HepG2 cells – cell-based, JC-1 fluorescence, 24 h, 100 nL compound, profiling panel (AID 1167). Further: test concentration not given here. The note with it: HepG2 mitochondrial potential, higher = more signal.
Regarding `CO[C@H]1COC(=O)CC=C[C@@H](C)COC(=O)[C@H](CCSC)NC(=O)CC=C[C@@H]1C`, the z-score was 0.755 and 0.535.

Regarding `C=CCN(CCCCC)C(=O)C1N(C(C)(C)CO)C(=O)C2C(C(=O)O)C3C=CC21O3` (centres undefined), the z-score is -0.66 and -1.15.

Consider `C=CCN1C(=O)[C@]2(O[C@H](CCn3cc(CCO)nn3)[C@@H]([Si](C)(C)c3ccc(OC)cc3)[C@@H]2C)c2cc(N3C(=O)c4cccc5cccc3c45)ccc21`, for which the z-score was -1.51 and 1.37.

For the molecule `CCC[C@@H]1C[C@@]1(CCC)[C@@H](NC(=O)c1ccc(-c2ccccc2)cc1)c1cccc(Cl)c1`, the z-score was -0.93 and 2.74.

For `C[C@@H]1CC[C@H]2C(=O)O[C@H](CN=[N+]=[N-])CN2[C@H]1c1ccc(Br)cc1`, the z-score was -2.47 and 0.365.

In the case of `C[C@@H]1CN2[C@@H](CC[C@@H](C)[C@@H]2c2ccc(Br)cc2)C(=O)O1`, the z-score is 0.446 and 0.56.

On to `COc1ccc(O[C@H]2C=C[C@@H](c3ccccc3)O[C@@H]2COC(=O)CCC(C)=NO[C@H](C)c2cn([C@H](CO)Cc3ccccc3)nn2)cc1`, for which the z-score was -0.796 and -0.898.

For the molecule `CON(C)C(=O)c1nnc2c3ccccc3n(S(=O)(=O)c3ccc(C)cc3)c2n1`, the z-score is -1.61 and -1.52.

With `COc1ccc(COC(=O)NN=C2C[C@@H](O)[C@@H](O)[C@@H]3[C@@H]4C(=O)N(C(C)(C)C)C(=O)[C@@H]4CC[C@H]23)cc1`, the z-score was -0.206.

For `COC(=O)C1=C(C)N(Cc2ccccc2)[C@]23O[C@](C(=O)OC)(C(=O)N2[C@@H]1c1ccccc1)[C@@H](C(=O)OC)[C@H]3C(=O)OC`, the z-score is 0.345 and 0.106.

As for `C[C@@H]1CC[C@H]2C(=O)NC[C@@H](O)CN2[C@H]1c1ccc(Br)cc1`, the z-score is -0.606 and 0.493.

The molecule `C#CCCCON=C1C[C@@H](O)[C@@H](O)[C@@H]2[C@@H]3C(=O)N(C4CCCCC4)C(=O)[C@@H]3CC[C@H]12` returned a z-score of 0.289.

Turning to `C[C@@H]1CC[C@@H](C(=O)O)N[C@H]1c1ccc(-c2ccco2)cc1`, the z-score stood at 1.49.

With `C=CCN(C(=O)C1N(C(C)(C)CO)C(=O)C2C(C(=O)O)C3C=CC21O3)C(C)(C)C` (centres undefined), the z-score was -0.896 and 0.142.

In the case of `C=CCN(C(=O)C(c1cccs1)N(C(=O)/C=C\C(=O)O)c1ccc(CCO)cc1)C(C)(C)C` (centres undefined), the z-score is -0.178 and -0.341.

As to `Cc1ccc(S(=O)(=O)N[C@H]2COC(=O)[C@@H](Cc3ccccc3)NC(=O)[C@@H](C)COC(=O)CC=C[C@@H]2C)cc1`, the z-score is 0.0571 and -0.176.

Take `CC(C)[Si]1(C(C)C)OCc2cc(CCCc3cc4c(c(CCc5ccccc5)n3)[Si](C(C)C)(C(C)C)OC4)nc(CCc3ccccc3)c21`: the z-score is -0.508 and -1.19.

On to `O=c1n(-c2ccccc2)c(=O)n2n1CC[C@@H]1C(=NOC[C@@H](O)COCc3ccco3)[C@H]3O[C@H]3[C@@H](O)[C@@H]12`, for which the z-score is -0.16 and -1.1.

Take `O=C1C[C@]2(c3ccc([N+](=O)[O-])cc3)C(=O)N(Cc3ccccc3)c3cc(CO)ccc3[C@H]2N1C1CCCCC1`: the z-score is -0.236 and 0.352.

As to `CCOC(=O)[C@H](CC(C)C)NC(=O)CCC1CC(OC(=O)NCc2cccc3ccccc23)CC2(CCCC(COC(=O)NCc3ccccc3)O2)O1` (some centres undefined), the z-score worked out at 2.45.

Turning to `CCOC(=O)c1ccc(NC(=O)O[C@H]2[C@H](OC(=O)Nc3ccccc3)[C@H](OC(=O)Nc3ccccc3)[C@@H](OC)O[C@@H]2CO)cc1`, the z-score was -0.171 and -1.02.

`CC[C@@H]1C(Sc2ccccc2)C(C(=O)O)[C@H](c2ccc(C)cc2)N1S(=O)(=O)c1ccc(C)cc1` (some centres undefined): the z-score was -0.446 and 0.366.

On to `CCCC[C@@H]1CN2[C@@H](CC[C@@H](C)[C@@H]2c2ccc(Br)cc2)C(=O)O1`, for which the z-score was -0.48 and 0.127.

`C=CCN(CCCCC)C(=O)C(c1cccs1)N(C(=O)/C=C\C(=O)O)c1ccc(CCO)cc1` (centres undefined): the z-score is -0.087 and 0.966.

For the molecule `C=C(C)C(=O)OC[C@@H]1CN2[C@@H](CC[C@@H](C)[C@@H]2c2ccc(Br)cc2)C(=O)O1`, the z-score was found to be 0.642.

Turning to `COC(=O)C1=C2N(Cc3ccccc3)C(C)=C(C(=O)OC)[C@@H](c3ccccc3)N2C(=O)[C@](O)(C(=O)OC)C1`, the z-score is 0.574 and 0.276.

For `C=C[C@@H](C)[C@@H](O)c1ccc(OCCO)cc1`, the z-score is 0.299 and 1.09.

Regarding `C=CCN(Cc1ccccc1)C(=O)C1N(C(C)(C)CO)C(=O)C2C(C(=O)O)C3C=CC21O3` (centres undefined), the z-score was -0.955 and -0.123.

In the case of `C=CCN(C(=O)C1N(C(C)(C)CO)C(=O)C2C(C(=O)O)C3C=CC21O3)c1ccc(OC)cc1` (centres undefined), the z-score was 0.414 and 0.332.

`COC(=O)c1c2oc(c1C(=O)OC)C(=O)N[C@@H](Cc1ccccc1)Cn1cc(nn1)C1(CCCCC1)NC(=O)N[C@H](CO)CC2`: the z-score was 1.09 and 4.63.

`C=C[C@H](C)[C@H](O)c1ccc(O)c2ccccc12`: the z-score was -1.28 and -0.0285.

With `CCOC(=O)C[C@H]1[C@H](OC(=O)c2ccccc2-c2ccccc2)[C@@H](NC(=O)Cc2ccc(OC)cc2)c2cc(OCCCO)ccc2N1C(=O)c1ccc2ccccc2n1`, the z-score was 3.65 and 1.61.

In the case of `CC(C)OC(=O)C=C1C[C@@H](c2ccccc2)O[C@@H](c2ccccc2)O1`, the z-score was 1.06 and -0.0936.

For the molecule `COC(=O)C1=C(C)N(Cc2ccccc2)C2=C(C(=O)c3ccccc3)[C@H](c3ccccc3)[C@@](O)(C(=O)OC)C(=O)N2[C@@H]1c1ccccc1`, the z-score was 1.33 and 2.03.

On to `COC(=O)[C@@]1(Cc2ccc(F)cc2)[C@H]2c3cc(C(=O)N4CCCC4)n(Cc4c(CO)[nH]cc(C)c4=O)c3C[C@H]2CN1C(=O)c1ccccc1`, for which the z-score was 1.07 and 0.498.

For `C[N+](C)(C)CCCCCCNC(=O)[C@H]1C[C@H]2C(=O)N[C@@H](CCCC[N+](C)(C)C)C(=O)N2[C@H]1c1ccc(O)cc1`, the z-score was -1.34 and -0.105.

Turning to `CC(CO)N1C(=O)[C@@H]2C3C(=O)OCCC=C[C@H]3OC23C=CCN(CCN2CCOCC2)C(=O)[C@@H]13` (some centres undefined), the z-score was -0.41 and -1.09.

Regarding `CCCC[C@@H]1CN2[C@H](c3ccc(Br)cc3)[C@@H](C)CC[C@H]2C(=O)O1`, the z-score was 0.134 and -1.42.

Consider `CO[C@H]1COC(=O)CC=C[C@H](C)[C@H](OC)COC(=O)[C@@H](C)COC(=O)CC=C[C@@H]1C`, for which the z-score is 0.152 and 1.09.
